Assay results published in PubChem BioAssay AID1850 (Southern Research Specialized Biocontainment Screening …, 2009).
The whole screen tested about 310,000 compounds, of which about 1,000 (0.32%) were called active. The list is a sample of the results. Results with a measured potency or affinity are listed apart. A number with no mark means an inactive call. The rule behind the calls is not given here.

Experiment: PhoP regulon inhibitors, Salmonella typhi PhoP promoter GFP reporter, confirmatory (AID 1850);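 note: 0% = induced wells with vehicle and 100% = uninduced wells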
Settings: fluorescence, 4 h, at 50 µM, hits give high values

Compound	inhibition [%]
CC(=O)Nc1cccc(C(=O)OC(C)C(=O)NC2CCCc3ccccc32)c1 (stereo not drawn)	-2.01
CCNc1cc(N2CCOCC2)nc(SC)n1	7.57
CCOC(=O)c1cn(C2CC2)c2c(F)c(F)c(F)cc2c1=O	5.55
COc1c(F)c(F)cc2c(=O)c(C(=O)O)cn(C3CC3)c12	1.27
COC(=O)C(c1cc(OC)c(O)c(OC)c1)(N1CCNC(C)C1)C(F)(F)F (stereo not drawn)	-16.6
Cc1cccc(-c2cc(=O)c(C(=O)O)cn2-c2ccc(F)cc2F)c1	-13.4
O=C(O)c1cn(-c2ccc(N3CCCC3)c(F)c2)c2c(F)c(F)c(F)cc2c1=O	-7.01
CCOC(=O)c1cn(C2CC2)c2c(F)c(NCCCN(C)C)c(F)cc2c1=O	4.81
O=C(O)c1cn(C2CCCCC2)c2ccccc2c1=O	2.42
O=C(Nc1cccnc1)C1CC(c2ccccc2O)=NO1 (stereo not drawn)	-2.59
CCNc1nc(NCC)nc(OCCOC(=O)c2ccccc2)n1	-3.56
COc1cc(CNCCN2CCOCC2)ccc1OCc1ccccc1Cl	8.72
COc1cccc(C2c3[nH]c4ccccc4c3C[C@H]3C(=O)N(c4ccccc4C(=O)N4CCC(C(=O)O)CC4)C(=O)N23)c1 (stereo partly drawn)	-4.46
O=C(c1cccc(F)c1)N1CCN(C(=O)c2cc3nc(-c4ccco4)cc(C(F)(F)F)n3n2)CC1	-3.4
COc1cc(NC(=O)Cc2ccc(F)cc2)cc(OC)c1OC	-5.66
CCOC(=O)Cc1csc(NC(NC(=O)CC)(C(F)(F)F)C(F)(F)F)n1	0.93
CC1CCCCC1NC(=O)COC(=O)COc1ccccc1Cl (stereo not drawn)	-4.09
O=C(CCS(=O)(=O)c1cccc2nonc12)N1CCCc2ccccc21	4.05
CCOc1ccc(C(=O)Nc2nc(C)c(C(=O)OC)s2)cc1	-11
Cc1ccc(S(=O)(=O)N2CN3CCN(C3)C2)cc1	13.8
CCOc1ccc(S(=O)(=O)N2CN3CCN(C3)C2)cc1	-2.97

Compound	inhibition [%]
Cc1ccc(N2C(=O)c3ccccc3C2=O)cc1	-2.86
CC(=O)N(c1ccc(Cl)cc1)c1nc(C)cc(C)c1C#N	6.97
CCc1ccc(NC(=O)Nc2ccon2)cc1	-5.91
CCc1ccc(NC(=O)Nc2cnccn2)cc1	-5.86
S=C(NCc1ccncc1)Nc1ccc(Cl)cc1	-0.61
S=C(NCc1ccc(Cl)cc1)Nc1ccccc1	-8.41
O=C(Nc1ccncc1)Nc1ccncc1	0.03
O=C(Nc1ccncc1)Nc1ccc(F)c(Cl)c1	14.2
O=C1CCS/C(=N\N=C\c2ccc(Cl)cc2Cl)N1	6.05
CCc1ccc(-c2cc3c(=O)n(CC(=O)NCCCN4CCN(C)CC4)ncn3n2)cc1	5.21
CC1CCCCC1NC(=O)CSc1ccc([N+](=O)[O-])cc1 (stereo not drawn)	6.99
Cc1cc(-c2nnc3n2N=C(c2ccc(F)cc2)CS3)n[nH]1	-5.9
COc1ccccc1-n1c(C)cc(C=O)c1C	-1.75
CCCc1nc(Cl)c(C#N)c2c1CCCC2	-3.33
CCOC(=O)Cc1cn2c(=O)cc(CSCC(=O)Nc3ccc(C)c(C)c3)nc2s1	-2.4
COc1cc2[nH]c3c(c2cc1OC)CCN1CCCC[C@@H]31	5.9
O=S(=O)(c1ccc(F)cc1)c1nc(-c2ccco2)oc1Nc1ccc(F)cc1	-12.3
C=CCn1c(SCC(=O)NC2CCS(=O)(=O)C2)nnc1-c1ccc(Cl)cc1 (stereo not drawn)	-6.21
O=C(CSc1nnc(C2COc3ccccc3O2)o1)Nc1ccc(F)cc1Cl (stereo not drawn)	-3.78
O=C(Nc1nnc(C2=COCCO2)o1)c1ccc(F)cc1	1.96
CCOC(=O)C1=C(COC(=O)C2(C)CC2(Cl)Cl)NC(=O)NC1c1ccc(OC)cc1 (stereo not drawn)	6.71

Compound	inhibition [%]
COc1ccccc1CNCC(=O)Nc1cc(S(=O)(=O)N2CCCCCC2)ccc1Cl	-6.34
CCN(c1ccc(C(O)(C(=O)OC)C(F)(F)F)cc1)S(=O)(=O)c1ccccc1 (stereo not drawn)	-2.75
CN(C)CCNC(=O)COc1ccc(Cl)cc1Cl	1.91
COc1ccc(Cl)cc1C(=O)NCCN(C)C	-0.53
CCCSc1nc(N)cc(=O)[nH]1	5.93
Oc1ccc2c(c1)c1c3n2CCNC3CCC1 (stereo not drawn)	-4.83
Cc1ccc2c(c1)c1c3n2CCN(C(=O)CN2CCN(C)CC2)C3CCC1 (stereo not drawn)	4.43
Cc1ccc2c(c1)c1c3n2CCN(C(=O)CCl)C3CCC1 (stereo not drawn)	7.2
c1ccc(-c2ccc3c(c2)c2c4n3CCN=C4CCC2)cc1	6.31
Cc1ccc2c(c1)c1c3n2CCCNC3CCC1 (stereo not drawn)	5.15
Cc1ccc2c(c1)c1c3n2CCN=C3CCC1	0.52
CCOP(=O)(c1ccccc1)C1(O)CCCCC1 (stereo not drawn)	14.1
Cc1ccc(S(=O)(=O)N2C(=O)CCC2C(=O)O/N=C(\N)c2ccccc2)cc1 (stereo not drawn)	-13.3
O=C(CN(C(=O)c1csnn1)c1ccccc1Cl)NC1CCCC1	13.4
O=C(O)c1cccc([N+](=O)[O-])c1C(=O)Nc1nc2ccccc2s1	4.78
CCn1c(CN2c3ccccc3Sc3ccccc32)n[nH]c1=S	4.44
O=C(c1cccc(Cl)c1)N1CCCc2ccccc21	4.51
Cc1ccc(S(=O)(=O)N2CCN(c3cnn(C)c(=O)c3Cl)CC2)cc1	-6.96
CCCCn1c(N)c(N(CCC(C)C)C(=O)CCN2C(=O)C3CC=CCC3C2=O)c(=O)[nH]c1=O (stereo not drawn)	0.9
CCOC(=O)c1c(NC(=O)Cn2nc(C(=O)O)c3ccccc3c2=O)sc2c1CCC(C)C2 (stereo not drawn)	17.9
COc1cccc(C2(O)CC(C(F)(F)F)=NN2C(=O)c2ccccn2)c1 (stereo not drawn)	7.91
